From PubChem
Tau fluor cs = counter-screen for tau fibril formation inhibitors; tau K18 P301L Alexa594 fluorescence, heparin fibrillization; Potency, µM (highest dose often 57.7 µM), for the others: at the highest dose activity change, negative = decrease; 0.93% of 280,000 active; AID 1463; also: potency is read from the fitted curve at half-maximal effect; % is scaled to controls: 0 for no effect and ±100 for the full control effect; nearly all actives have a fitted effect of over 55% in size
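Human K18 P301L tau (15 uM unlabeled plus 0.24 uM Alexa 594-labeled, final) in 100 mM sodium acetate pH 7 was mixed with compound and 20 uM heparin and incubated 6 hr at 37 C.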
TRb-SRC2 inh = TRbeta-SRC2 interaction inhibition; TRbeta-SRC2 peptide binding, fluorescence polarization; receptor liganded with 1 µM T3; Potency, µM (doses to about 106 µM), for the others: top-dose activity change, negative = inhibition, hits mostly inhibitors; AID 1469; P10828; 0.065% of 280,000 active;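 also: potency is read from the fitted curve at half-maximal effect; plate controls were bound peptide for no effect and peptide without receptor for full effect; nearly all actives have a fitted effect of over 50% in size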
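Human TRb ligand-binding domain (0.6 uM) is mixed with 20 nM Texas Red SRC2 peptide and 1 uM T3; after compound addition and 5 hr at ambient temperature, polarization is measured and normalized to unbound and bound controls.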
Tau fibril FP = tau fibrillization inhibition (FP); P10636; K18 P301L tau heparin fibrillization, Alexa594 FP, 6 h; Potency, µM (titrated, usually from 57.7 µM), inactives show at the top dose activity, negative = inhibition, usual class: inhibitors; 0.39% of 280,000 active; also: potency is read from the fitted curve at half-maximal effect; % is scaled to controls: 0 for no effect and ±100 for the full control effect; nearly all actives have a fitted effect of over 55% in size
Target sequence (P10636 561-689 P618L limits assumed): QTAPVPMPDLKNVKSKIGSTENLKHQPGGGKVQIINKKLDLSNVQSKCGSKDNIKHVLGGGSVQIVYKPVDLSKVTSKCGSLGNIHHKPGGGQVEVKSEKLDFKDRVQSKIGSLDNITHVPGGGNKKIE
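Heparin (20 uM) drove fibril formation of recombinant tau K18 P301L, 15 uM unlabeled with 0.24 uM Alexa 594 label, for 6 hr at 37 C in 100 mM sodium acetate pH 7. Fluorescence polarization (555/632 nm) read 1 hr after 30 uM ThT.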
TR SRC2 fluor cs = alters Texas Red total fluorescence, flagging assay interference. Potency, µM (series often up to 106 µM), inactives show top-dose fluorescence change, negative = quenching. 0.29% of 280,000 active. AID 1479. TRb/SRC2 Texas Red total fluorescence interference; active = well fitted curve in either direction with a large enough effect; inconclusive = small, poorly fitted or top-dose-only effect; also: potency is read from the fitted curve at half-maximal effect; % is scaled to controls: 0 for no effect and ±100 for the full control effect
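Human TRβ ligand-binding domain (0.6 uM) and Texas Red SRC2 peptide (20 nM) in Tris buffer with 1 uM T3 and 5% DMSO were incubated with pinned compound for 5 hr at ambient temperature. Total fluorescence was computed as S + 2P (555/632 nm).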
Tau ThT inhib = inhibitors of human tau fibril formation, thioflavin T binding. P10636. 2.1% of 270,000 active. recombinant tau K18 P301L, heparin-induced fibrillization, ThT fluorescence. Potency, µM (titrated, usually from 57.4 µM), for the others: at the top dose activity, negative = inhibition, usual class: inhibitors; also: potency is read from the fitted curve at half-maximal effect; % is scaled to controls: 0 for no effect and ±100 for the full control effect; nearly all actives have a fitted effect of over 55% in size
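Recombinant human tau K18 fragment […] carrying P301L, 15 uM unlabeled plus 0.24 uM Alexa 594-labeled, was fibrillized with 20 uM heparin in 100 mM sodium acetate pH 7 for 6 hr at 37 C; 30 uM ThT fluorescence read after 1 hr.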
Tau fibril TEM = Blocks tau fibril formation, electron microscopy. shares compounds with Tau ThT inhib. recombinant tau K18 P301L fibrillization, TEM grading; stronger effect = higher value. fibril grade (0 = clumped fibrils, 4 = only tiny pieces) (test concentration not listed). 70% of 45 active;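 active = compounds whose electron micrographs showed tau fibrils broken into shorter filaments or fragments, graded high on fibril breakup; inconclusive = micrographs gave an unclear fibril picture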
tau fibril sed = reduces sedimented tau K18 P301L aggregates; shares compounds with Tau ThT inhib; recombinant tau K18 P301L (four-repeat tau fragment), sedimentation SDS-PAGE densitometry; inhibition, % at 100 µM; 50% of 110 active; AID 1720; in the data active = inhibition above about 40%; inconclusive = no clear call, values can overlap the other calls; inactive = below about 18%
* hit, by the source's call; u = inconclusive; x = not tested or not shown; [ ] = dose if it differs, or a comment. Hits are enriched below; roughly 3% of the tested compounds scored in any of these assays. Unless noted, calls follow the shape of the dose curve; as a rule, active = well fitted curve in the direction sought with a large enough effect; inconclusive = small, poorly fitted or top-dose-only effect, or another doubt; inactive = no such curve, though single readings can be large; an effect the other way counts as inactive or inconclusive.

SMILES | Tau fluor cs | TRb-SRC2 inh | Tau fibril FP | TR SRC2 fluor cs | Tau ThT inhib | Tau fibril TEM | tau fibril sed
O=C1NC(=Nc2ccccc2)S/C1=C\c1cccs1 | -24% | 8% | -10% | -2% | x | x | x
O=C(NCc1ccccc1)c1cccn1-c1nnc(N2CCCC2)s1 | 0% | 5% | -2% | -1% | 1% | x | x
O=S(=O)(c1ccc2nc(-c3ccco3)c(-c3ccco3)nc2c1)N1CCOCC1 | 4µM*[quencher] | -9% | 8.9µM* | 6.3µM*[quencher] | 4µM* | 2* | 58*
COC(=O)c1ccccc1C(=O)O | x | 5%[201 µM] | x | 0%[201 µM] | x | x | x
COc1ccc(NC(=O)Cn2cc(S(=O)(=O)N3CCN(c4ccccc4F)CC3)c3ccccc3c2=O)cc1Cl | -14% | 5% | 13µM* | -1% | 11% | x | 7
CC(C)C(NS(=O)(=O)c1cccc2cccnc12)C(=O)Nc1ccc(OC(F)(F)F)cc1 (configuration not stated) | -29% | -2% | -13% | -3% | -13% | x | x
COc1ccc(S(=O)(=O)N(CCO)c2ccccc2CN(C)C/C=C/c2ccc(Cl)cc2)cc1 | -14% | 2% | 4% | 0% | -9% | x | x
CC(C)c1ccc(NS(=O)(=O)c2ccc3[nH]cc(C(=O)NCCc4ccccc4)c(=O)c3c2)cc1 | -8% | -4% | u | 4% | 5% | x | 8
NCCc1ccc(O)c(O)c1 | -28% | 7% | u | -2% | u | x | 15
Cc1ccc(-c2ccc(/C=N/N=C3/NC(=O)C(CC(=O)O)S3)o2)c([N+](=O)[O-])c1 (configuration not stated) | -23% | -1% | u | -4% | 10µM* | u | u
O=C(Nc1nc2ccc(S(=O)(=O)N3CCCC3)cc2s1)c1ccc(F)cc1 | -7% | 7% | -15% | -1% | 16% | x | 14
Nc1ccc(-c2ccc3ccccc3n2)cc1 | u | -10% | 13% | -5% | u | x | 10
O=C(O)CC1S/C(=N/N=C/c2ccc(-c3ccccc3[N+](=O)[O-])o2)NC1=O (configuration not stated) | -30% | u | u | -1% | 2.2µM* | 4* | 58*
Cc1cccc(NC(=O)C(=O)NCCc2csc(-c3ccc(C(F)(F)F)cc3)n2)c1C | -8% | 2% | 0% | -21% | -3% | x | x
Cn1ncc(Cl)c1C(=O)Nc1cccc(Cl)c1 | -28% | -2% | u | -4% | 13µM* | 3* | 93*
Cc1ccc(-n2c(=O)c3c4c(sc3n(CC(=O)Nc3ccccc3C)c2=O)CCCCC4)cc1C | -1% | -11% | -2% | u | 2% | x | x
COc1cccc(NC(=S)N(CCc2c(C)[nH]c3ccc(C)cc23)Cc2cccs2)c1 | -8% | -3% | 6% | -1% | -3% | x | x
CC(C)Cn1c(O)c(/C=C2\C=NN=C2c2ccccc2)sc1=S | -27% | 6% | 20µM* | 2% | -11% | x | 14
COC(=O)c1c(NC(=O)CCCOc2ccc(C(C)(C)C)cc2)sc2c1C(C(=O)OC)CC2 (configuration not stated) | u | 6% | u | -1% | 8.9µM* | 0 | u
Cc1ccc(SCc2cc(=O)n(C)[nH]2)cc1 | u | u | u | -2% | 2.2µM* | x | 14
Cc1ccc(C2=NNC(=Nc3ccc(F)cc3)SC2)cc1 | u | -5% | -21% | -2% | 16µM* | 3* | u
Cc1onc(-c2c(F)cccc2Cl)c1C(=O)NC1C(=O)N2C1SC(C)(C)C2C(=O)O (configuration not stated) | x | 7% | x | -2% | x | x | x
